Source: PubChem BioAssay (National Center for Advancing Translational Sciences (NCATS))
AmpC no deterg – qHTS Inhibitors of AmpC Beta-Lactamase (assay without detergent). AmpC nitrocefin hydrolysis, absorbance 480 nm, 0.0001% Triton. Potency, µM (doses to about 57.1 µM), without a hit: at the top dose activity change, negative = inhibition, most hits filed as inhibitors. P00811. hit rate 0.52% among 330,000;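 further: potency means the concentration at half of the fitted maximal effect; plate controls were no compound for no effect and no enzyme for full effect; nearly all actives have a fitted effect of over 20% in size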
Target sequence (P00811 whole entry, looked up): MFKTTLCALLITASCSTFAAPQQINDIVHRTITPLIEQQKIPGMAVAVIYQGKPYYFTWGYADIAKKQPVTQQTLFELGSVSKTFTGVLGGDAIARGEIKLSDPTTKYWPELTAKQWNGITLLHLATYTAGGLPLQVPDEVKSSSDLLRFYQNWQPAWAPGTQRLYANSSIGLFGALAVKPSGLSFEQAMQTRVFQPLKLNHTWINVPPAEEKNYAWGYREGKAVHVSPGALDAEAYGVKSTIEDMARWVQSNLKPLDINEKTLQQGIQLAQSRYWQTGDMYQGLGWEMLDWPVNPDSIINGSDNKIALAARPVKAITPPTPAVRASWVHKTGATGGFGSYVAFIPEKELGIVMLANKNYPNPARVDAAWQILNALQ
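AmpC (5.3 nM in the dispensed reagent) in 20 mM phosphate pH 7.0 with 0.01% (detergent screen) or 0.0001% Triton X-100 was preincubated with compounds for 15 min at room temperature. Nitrocefin was then added from an 800 uM solution, and hydrolysis was followed at 480 nm.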
AmpC detergent – qHTS Inhibitors of AmpC Beta-Lactamase (assay with detergent). P00811. AmpC hydrolysis of nitrocefin, absorbance 480 nm, 0.01% Triton. Potency, µM (series often up to 114 µM), without a hit: at the highest dose activity change, negative = inhibition, usual class: inhibitors. hit rate 0.041% among 370,000;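 further: potency means the concentration at half of the fitted maximal effect; 0% = no-compound wells and -100% = no-enzyme wells; nearly all actives have a fitted effect of over 25% in size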
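AmpC (5.3 nM in the dispensed reagent) in 20 mM phosphate pH 7.0 with 0.01% (detergent screen) or 0.0001% Triton X-100 was preincubated with compounds for 15 min at room temperature. Nitrocefin was then added from an 800 uM solution, and hydrolysis was followed at 480 nm.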
HCV inh – qHTS Assay for Inhibitors of Hepatitis C Virus (HCV). Huh7.5.1 HCVcc-Cre infection, luciferase reporter, 44 h. Potency, µM (titrated, usually from 41.8 µM), for the others: at the top dose activity change, negative = inhibition, most hits filed as inhibitors. hit rate 3.4% among 340,000. AID 651820, 2012; further: potency means the concentration at half of the fitted maximal effect
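A cell-based infection assay in which seeded cells (1,000 per well) receive test compound after 4 h, are inoculated with HCVcc-Cre at approximately 0.5 moi, and are incubated 44 h before luminescence detection.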
HCMV antiviral – qHTS Assay for inhibitors of the human cytomegalovirus (HCMV); HFF cells, HCMV-luciferase reporter, 72 h; hits give low values; hit rate 4.5% among 410,000; activity change, negative = inhibition, % at 57.5 µM; in the data active means activity change below about -60%; inconclusive means no clear call, values can overlap the other calls; inactive means above about -39%
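Luciferase read-out from HCMV-luciferase-infected HFFs (MOI 1 PFU/cell) 72 h post infection at 37C; compounds added after 16 h cell attachment; activity normalized between buffer-only basal and Salinomycin (10uM) inhibitor controls.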
FMDV inh – High Throughput Screening for Foot and Mouth Disease Virus Antivirals; FMDV antiviral cell-based qHTS; Potency, µM (top dose mostly 57.9 µM), for inactives: at the top dose activity change, negative = inhibition, most hits filed as inhibitors; hit rate 1.2% among 410,000; AID 1159524, 2015; calls by dose curve; tested in HEK293T cells; further: read-out not given here; potency means the concentration at half of the fitted maximal effect; nearly all actives have a fitted effect of over 45% in size
The depositor's hits bear a star; u = inconclusive; x = no result shown; ! = a repeat was not active. Shown are actives, neighbours in structure and some others; about 7.3% of the full set was active somewhere. Unless noted, the call rests on the fitted dose curve; in most records, active means well fitted curve in the direction sought with a large enough effect; inconclusive means small, poorly fitted or top-dose-only effect, or another doubt; inactive means no such curve, though single readings can be large; an effect the other way counts as inactive or inconclusive. Unless noted, on the % scale 0 is the no-effect control and ±100 the full control effect.

SMILES | AmpC no deterg | AmpC detergent | HCV inh | HCMV antiviral | FMDV inh
FC(F)Sc1ccc(NC(=S)NC2CCCC2)cc1 | -30% | 10% | -1% | -28 | 30%
O=C(CCNC(=O)OCC1c2ccccc2-c2ccccc21)NOCc1ccccc1 | -27% | x | -8% | -77* | -11%
Cc1ccc(NC(=O)CCCc2nnc3n(C)c(=O)c4sccc4n23)cc1F | x | 5% | x | -31 | 1.3µM*
Cc1nn(Cc2ccccc2)c(C)c1NC(=O)CSc1nc2sc3c(c2c(=O)n1C)CCC3 | x | x | 22µM* | x | u
CCOC(=O)c1c(C)[nH]c(C)c1S(=O)(=O)N1CCC(C(=O)NCc2ccccc2Cl)CC1 | x | 0% | x | -4 | 44%
CSc1ncc(Cl)c(C(=O)N(Cc2ccc(N(C)C)cc2)Cc2ccco2)n1 | x | 16% | x | -17 | -23%
COc1ccc(CN(CCC(c2ccccc2)c2ccc(OC(C)C)cc2)C(=O)CCl)cc1OC (stereo not given) | 183% | u | u | -100* | 4.5µM*
COc1ccc(N=C2S/C(=C\c3ccc(Cl)c([N+](=O)[O-])c3)C(=O)N2CCN(C)C)cc1 | 156% | -11% | u | -39 | 28µM*
CCCn1c(=O)c2sccc2n2c(CCCC(=O)Nc3ccc(C)c(F)c3)nnc12 | x | 21% | x | u | -20%
Cc1cccc(C)c1NC(=O)C(CCc1ccccc1)N1CCN(C)CC1 (stereo not given) | x | x | x | u | -8%
CC(C)COC(=O)N1CCCCC1c1cc(C(=O)NCc2ccccc2)no1 (stereo not given) | x | x | x | -8 | -4%
CCS(=O)(=O)N1Cc2ccccc2CC1C(=O)Nc1ccc(F)c(F)c1 (stereo not given) | -16% | 4% | 13% | 24 | 30%
COc1ccc(-c2csc3nc(-c4cccnc4)nc(Cl)c23)cc1OC | 85% | -15% | u | -71* | u
CCOC(=O)N1CCN(c2ncnc3c2[nH]c2ccc(F)cc23)CC1 | -33% | 0% | 8.9µM* | -81* | 14µM*
CCCCCCC#Cc1cncc(C(=O)NNC(=O)Nc2cc(Cl)cc(Cl)c2)c1 | 16µM* | 5% | 23% | -25 | 0%
CCN(CC)S(=O)(=O)c1ccc(N2CCOCC2)c(NC(=O)c2cccc3ccccc23)c1 | -15% | -7% | 3% | -23 | 0%
O=C(Nc1c2c(nn1-c1ccc(Cl)cc1)CS(=O)(=O)C2)c1ccc(Br)cc1 | x | 4% | x | -76* | u
CCOC(=O)c1c(NC(=O)CCN2CCOCC2)sc(C)c1-c1ccccc1 | 254% | 11% | 25µM* | -30 | u
CCOC(=O)c1sc2ncn(CC(=O)Nc3ccc(OC)c(Cl)c3)c(=O)c2c1C | x | 7% | x | 11 | -4%
CCn1c2ccc(/C(C)=N\O)cc2c2cc(/C(C)=N\O)ccc21 | -51% | -6% | 10µM* | 5 | -14%
NC(=O)NC(=O)C(c1ccccc1)N1CCN(S(=O)(=O)c2ccc(Br)s2)CC1 (stereo not given) | 18% | -1% | -8% | -28 | -16%
CCOC(=O)Cc1csc(NC(=O)/C=C/c2cccc(Br)c2)n1 | -39% | 4% | 11µM* | -39 | u
Cc1ccc(C(=O)Nc2cccc(-c3nc(CNC(=O)c4cccc(N(C)C)c4)c(C)o3)c2)s1 | x | x | x | x | 3%
CN(Cc1c[nH]c2ccccc12)C1CCCCC1 | -25% | -11% | -28% | -94* | -10%
CCc1cccc(NC(=O)C2CCN(S(=O)(=O)c3ccc4c(c3)CC(C)N4C(C)=O)CC2)c1 (stereo not given) | 22% | u | u | -85* | 14µM*
SMILES | AmpC no deterg | AmpC detergent | HCV inh | HCMV antiviral | FMDV inh
CCOC(=O)c1[nH]c(C)c(C(=O)OC)c1C | -5% | -1% | 6% | 59 | 15%
O=C(CSc1nc2ccccc2nc1N1CCOCC1)N1CCN(c2ccccc2)CC1 | 109% | -14% | u | -16 | u
O=C(CSc1nc2ccccc2[nH]1)Nc1ccccc1F | 59% | -4% | 10% | -100* | x
Cc1cc(NC(=O)CSc2nc3sc4c(c3c(=O)n2C)CCCC4)no1 | 84% | u | -3% | 5 | -5%
COc1ccc(C(=O)C2CCCN(Cc3cnc(C)s3)C2)c(OC)c1 (stereo not given) | -50% | 0% | u | u | u
Cc1ccc(F)cc1C(=O)N1CCCCC1c1cc(C(=O)NCc2ccccc2)no1 (stereo not given) | x | x | x | -16 | -13%
O=C(Nc1ccn(CCCN2CCN(Cc3ccc(F)cc3)CC2)c(=O)n1)OCc1ccccc1 | x | x | x | -21 | u
Cc1ccc(NS(=O)(=O)c2ccc3c(c2)oc(=O)n3C)cc1F | -21% | u | -3% | u | 1%
O=C(Nc1cccc2ccccc12)c1nn(C23CC4CC(CC(C4)C2)C3)cc1[N+](=O)[O-] | -21% | u | u | -71* | 14%
COc1ccc2c(c1)C(n1ccc3ccccc31)C(=O)N2Cc1ccc(C(C)C)cc1 (stereo not given) | x | x | x | 18 | x
O=c1[nH]c(-c2ccccc2)ncc1OCc1ccccc1 | x | x | 18% | -63* | 14%
COc1ccc(-c2nc3cc(F)ccc3cc2CN(C(=O)c2ccc3c(c2)OCO3)C2CC2)cc1 | x | x | x | x | -9%
OCC(Cc1ccccc1)Nc1c2ccccc2nc2ccccc12 (stereo not given) | -39% | -13% | -13% | -63* | u
CCN(CC)S(=O)(=O)c1csc(C(=O)NCc2ccccc2)c1 | -43% | 0% | u | -71* | u
COc1ccc(-n2nc(C(=O)NCC(=O)NC3CCCC(C)C3C)c3ccccc3c2=O)cc1 (stereo not given) | 0% | -7% | u | 9 | -22%
CSC(=Nc1ccccc1)N=C(SCc1ccccc1)N(C)C | x | x | u | -101* | u
Cc1ccnc(NC(=O)CCCc2c[nH]c3ccccc23)c1 | -36% | -11% | -14% | -101* | 11%
O=C(N/N=C\c1ccc([N+](=O)[O-])s1)C1COc2ccccc2O1 (stereo not given) | 111% | 7% | 10µM* | -4 | -18%
CCOc1ccc(NC(=O)CC2C(=O)N(c3cccc(OC)c3)C(=O)N2CCOC)cc1 (stereo not given) | 69% | 1% | -4% | 8 | 8%
COc1ccc(SCC2CN(C)CCC2c2ccc(F)cc2)cc1 (stereo not given) | x | x | 11µM* | -10 | 14%
CC(=O)N(C)Cc1ccc(C(=O)CCl)cc1 | -9% | 0% | u | -22 | u
Cc1ccccc1CN1CCN(CC(=O)NCCCN2CCN(c3ccc(F)cc3)CC2)C1=O | 109% | 0% | 10µM* | -18 | -20%
CC(=O)c1ccc(OCC(O)Cn2nnc3ccccc32)cc1 (stereo not given) | -7% | -3% | -8% | 27 | x
COC(=O)c1cccnc1-n1c(=O)c2cccnc2n(Cc2ccc(Cl)cc2)c1=O | 81% | -9% | 10% | 11 | -7%
CCc1ccc(NC(=O)CCCc2nnc3n(C(C)CC)c(=O)c4sccc4n23)cc1 (stereo not given) | x | -8% | x | u | -15%
